GPR151 activ: activators of human GPR151, primary screen, cell-based, PathHunter beta-arrestin, luminescence | G-protein coupled receptor 151 (Homo sapiens), Q8TDV0 | PathHunter beta-arrestin GPR151 cells | activation, % at 11.2 µM | hit rate 1% among 650,000; in the data active = activation above about 4.9%;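 also: 0% = median of compound wells and 100% = cells with positive control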
MITF inh: MITF inhibitors, primary screen, biochemical, AlphaScreen, human. Microphthalmia-associated transcription factor (Homo sapiens), O75030. hit rate 0.91% among 650,000. AlphaScreen MITF homodimerization, bead proximity signal. inhibition, % at 2.6 µM; in the data active = inhibition above about 50%;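 also: 0% = vehicle wells with protein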
Target sequence (O75030 whole entry, looked up): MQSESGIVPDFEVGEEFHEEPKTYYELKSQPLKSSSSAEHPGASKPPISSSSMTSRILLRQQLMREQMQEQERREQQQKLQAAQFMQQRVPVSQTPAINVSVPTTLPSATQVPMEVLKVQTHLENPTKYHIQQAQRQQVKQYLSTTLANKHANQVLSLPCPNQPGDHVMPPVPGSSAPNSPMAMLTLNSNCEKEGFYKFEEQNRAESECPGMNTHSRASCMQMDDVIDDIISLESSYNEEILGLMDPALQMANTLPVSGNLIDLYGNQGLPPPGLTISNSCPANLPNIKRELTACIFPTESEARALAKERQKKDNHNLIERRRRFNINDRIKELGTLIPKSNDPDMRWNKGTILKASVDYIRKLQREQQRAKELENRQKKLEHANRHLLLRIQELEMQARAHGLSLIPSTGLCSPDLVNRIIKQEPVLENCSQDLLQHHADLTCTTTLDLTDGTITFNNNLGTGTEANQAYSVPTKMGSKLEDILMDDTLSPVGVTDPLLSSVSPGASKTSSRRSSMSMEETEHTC
TEAD-YAP inh: TEAD-YAP interaction inhibition, primary screen, TEAD-YAP interaction inhibitor project, luminescence, HEK-TIYL cells; TEAD-Gal4/YAP UAS-luciferase luminescence; inhibition, % at 9.12 µM; hit rate 1.4% among 640,000; in the data active = inhibition above about 32%;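 also: 0% = median of test compound wells and 100% = reference inhibitor wells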
FBW7 activator: FBW7 E3 ligase activators, primary screen, biochemical, AlphaScreen, human; normalized activity (activation), % at 26.1 µM; hit rate 0.13% among 650,000; F-box/WD repeat-containing protein 7 (Homo sapiens), Q969H0; AlphaScreen FBW7–phospho-cyclin E peptide binding, activator screen; in the data active = normalized activity above about 1.9%;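 also: purified mutant Fbw7 with reduced substrate affinity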
MITF confirm: MITF inhibitors, retest of hits, confirmation, biochemical, AlphaScreen, triplicate | shares compounds with MITF inh | AlphaScreen MITF homodimerization, biotin/His-MITF beads | inhibition, % at 2.6 µM | hit rate 16% among 4,700 | AID 1259372, 2018;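 active = inhibition above a cutoff derived from the DMSO control wells, cut at about 28% in these data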;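 also: 0% = MITF dimer wells with DMSO only; inhibitors lower the bead chemiluminescence by keeping MITF from dimerizing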
AlphaScreen intf2: AlphaScreen optical interference compounds, counter-screen for MITF inhibitor project, biochemical, triplicate; hit rate 7.6% among 4,700; LysRS AlphaScreen counterscreen, signal interference; inhibition, % at 2.6 µM; AID 1259376, 2018; shares compounds with MITF inh;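 active = inhibition above a cutoff derived from the DMSO control wells, cut at about 30% in these data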
* = called active by the depositor. This is a sample that favours compounds with a hit; in the whole collection about 3.5% have one here.

What do the screens show for `CC1CC(C)(C)N(C(=O)CN2CCN(C)CC2)c2ccccc21` (stereo not given)?
GPR151 activ: -1.9; MITF inh: 80.6*; TEAD-YAP inh: 12.2; FBW7 activator: 1.1; MITF confirm: 4.8; AlphaScreen intf2: 14.5

How did Cc1cnc(Nc2nc3ccccc3n2C)nc1Nc1ccccc1 do in these assays?
GPR151 activ: -0.7; MITF inh: 72.7*; TEAD-YAP inh: -17.1; FBW7 activator: 0.0; MITF confirm: -6.2; AlphaScreen intf2: 13.9

How did COc1ccc(CN2CCOCC2)c(OC)c1 do in these assays?
GPR151 activ: 0.0; MITF inh: -3.4; TEAD-YAP inh: 2.3; FBW7 activator: -0.3

How did O=C(CSCc1ccccc1Cl)NC1CCCC1 do in these assays?
GPR151 activ: 1.2; MITF inh: 9.8; TEAD-YAP inh: -32.0; FBW7 activator: -0.1

How did N#Cc1ccc(OCC(O)CN2CCN(CCOc3ccccc3)CC2)cc1 (stereo not given) do in these assays?
GPR151 activ: -1.5; MITF inh: 81.2*; TEAD-YAP inh: -3.2; FBW7 activator: 0.0; MITF confirm: 2.4; AlphaScreen intf2: 9.4

What do the screens show for `COc1ccc(C(=O)Nc2ccnn2C2CCN(Cc3ccon3)CC2)cc1`?
GPR151 activ: -0.7; MITF inh: 1.6; TEAD-YAP inh: 14.3; FBW7 activator: -0.2

How did COCCCn1c(=O)/c(=C\c2ccc(C)s2)s/c1=C(/C#N)C(=O)NCC1CCCO1 (stereo not given) do in these assays?
GPR151 activ: -0.9; MITF inh: -5.5; TEAD-YAP inh: -42.9; FBW7 activator: -0.1

Results for CC(c1ccco1)N(C)Cc1ccc(C(N)=O)c(=O)[nH]1 (stereo not given) ?
GPR151 activ: 0.2; MITF inh: -1.6; TEAD-YAP inh: 2.7; FBW7 activator: 0.1

What do the screens show for `COc1ccc(CN2CCN(Cc3ccc(Cl)cc3)CC2)c(OC)c1OC`?
GPR151 activ: -1.1; MITF inh: 81.7*; TEAD-YAP inh: 10.2; FBW7 activator: -0.1; MITF confirm: 9.9; AlphaScreen intf2: 18.0

What do the screens show for `CC(NC(=O)CNCc1ccccn1)c1ccccc1` (stereo not given)?
GPR151 activ: 0.1; MITF inh: 74.0*; TEAD-YAP inh: 4.2; FBW7 activator: -0.7; MITF confirm: 24.9; AlphaScreen intf2: 100.3*

What do the screens show for `CCOC(=O)c1cnc2ccc(OC)cc2c1Nc1ccccc1C`?
GPR151 activ: -0.1; MITF inh: 2.9; TEAD-YAP inh: -4.5; FBW7 activator: 0.0

What do the screens show for `CCN(C(=O)C(C)Cl)c1cccc2ccccc12` (stereo not given)?
GPR151 activ: -1.4; MITF inh: 13.5; TEAD-YAP inh: 1.0; FBW7 activator: -0.1

What do the screens show for `O=c1oc2cc(O)ccc2cc1-c1nnc(Nc2ccc(F)cc2)s1`?
GPR151 activ: 1.0; MITF inh: -2.8; TEAD-YAP inh: -9.9; FBW7 activator: 0.0

Results for O=C(CN1CCN(Cc2nc(-c3ccco3)cs2)CC1)N1CCCC1 ?
GPR151 activ: 0.4; MITF inh: 59.9*; TEAD-YAP inh: -3.8; FBW7 activator: -0.9; MITF confirm: 9.4; AlphaScreen intf2: 5.2

How did c1cnc2c(CN3CCCCC3)cccc2c1 do in these assays?
GPR151 activ: 2.7; MITF inh: -0.7; TEAD-YAP inh: 13.2; FBW7 activator: 0.0

How did O=S(=O)(Nc1ccccn1)c1ccc(N=Cc2ccc3c(c2)OCO3)cc1 do in these assays?
GPR151 activ: 0.9; MITF inh: 74.3*; TEAD-YAP inh: 5.1; FBW7 activator: 0.1; MITF confirm: 7.7; AlphaScreen intf2: 13.4

What do the screens show for `Cc1ccc(NCc2ccncc2)c(Br)c1`?
GPR151 activ: 0.2; MITF inh: 68.7*; TEAD-YAP inh: -1.9; FBW7 activator: -0.2; MITF confirm: -7.4; AlphaScreen intf2: -5.4

How did COc1ccc(C/C(N)=N/OC(=O)COc2cccc3ccccc23)cc1 do in these assays?
GPR151 activ: 0.8; MITF inh: -14.5; TEAD-YAP inh: 1.6; FBW7 activator: 0.0

How did COc1ccc(NC(=O)CN(C)CC(=O)Nc2cccc(C(C)=O)c2)cc1 do in these assays?
GPR151 activ: 1.0; MITF inh: 58.0*; TEAD-YAP inh: 1.1; FBW7 activator: -0.1; MITF confirm: -1.0; AlphaScreen intf2: 4.8

Results for CC(C)(C)c1ccc(C(=O)NNC(=O)c2cccc([N+](=O)[O-])c2)cc1 ?
GPR151 activ: 4.4; MITF inh: 2.3; TEAD-YAP inh: -32.4; FBW7 activator: -0.1

How did C=CCNC(=O)c1ccc(NS(C)(=O)=O)cc1 do in these assays?
GPR151 activ: 0.3; MITF inh: 3.1; TEAD-YAP inh: 0.8; FBW7 activator: 0.0

What do the screens show for `CCCOc1ccccc1OCCCCN1CCN(C)CC1`?
GPR151 activ: 0.5; MITF inh: -1.0; TEAD-YAP inh: 9.5; FBW7 activator: -0.1

What do the screens show for `NNc1nc(NN)nc(Nc2cccc3ccccc23)n1`?
GPR151 activ: -1.4; MITF inh: 51.5*; TEAD-YAP inh: 2.7; FBW7 activator: -0.2; MITF confirm: 53.6*; AlphaScreen intf2: 63.4*

How did O=C1OC(c2cc(C3=N/C(=C\c4ccccc4)C(=O)O3)cc(C3=N/C(=C/c4ccccc4)C(=O)O3)c2)=N/C1=C\c1ccccc1 do in these assays?
GPR151 activ: -0.2; MITF inh: 58.2*; TEAD-YAP inh: 9.4; FBW7 activator: -0.2; MITF confirm: 30.5*; AlphaScreen intf2: 5.4

How did COc1cc(CN2CCN(Cc3ccc(SC)cc3)CC2)cc2c1OCO2 do in these assays?
GPR151 activ: -0.3; MITF inh: 64.7*; TEAD-YAP inh: 9.6; FBW7 activator: -0.2; MITF confirm: 12.4; AlphaScreen intf2: 7.3

What do the screens show for `O=C(COc1ccccc1)NCc1n[nH]c(=S)n1-c1cccc(Cl)c1`?
GPR151 activ: -0.3; MITF inh: 2.1; TEAD-YAP inh: -6.9; FBW7 activator: 0.5

How did CC(=O)c1c(C)[nH]c(C(=O)OCC(=O)Nc2ccc(C)cc2[N+](=O)[O-])c1C do in these assays?
GPR151 activ: 0.7; MITF inh: -7.5; TEAD-YAP inh: 5.2; FBW7 activator: -0.1

Results for CC(=O)Nc1ccc(C2=N/C(=C/c3cccc([N+](=O)[O-])c3)C(=O)O2)cc1 ?
GPR151 activ: -0.5; MITF inh: 57.6*; TEAD-YAP inh: -1.5; FBW7 activator: 0.4; MITF confirm: 4.9; AlphaScreen intf2: -10.6

Results for O=C(c1ccco1)N1CCC(N2CCN(c3ccccc3)CC2)CC1 ?
GPR151 activ: -1.5; MITF inh: 21.0; TEAD-YAP inh: -3.4; FBW7 activator: -0.1

Results for CCNS(=O)(=O)c1ccc(Cl)c(Cl)c1 ?
GPR151 activ: -0.5; MITF inh: 56.4*; TEAD-YAP inh: 3.5; FBW7 activator: 0.0; MITF confirm: -1.6; AlphaScreen intf2: 5.3
